Inconclusive results are not listed. Active and inactive are the calls of the source. Unless noted, calls follow the shape of the dose curve; as a rule, active = well fitted inhibition curve with a large enough effect; inconclusive = small, poorly fitted or top-dose-only effect; inactive = flat fitted curve, though single readings scatter.
How the values were obtained:
[1] = S16 Schwann cell PMP22 intronic element beta-lactamase assay (AID 624044; calls by dose curve; also: nearly all actives have a fitted effect of over 15% in size)
Outline: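 Rat S16 Schwann cells with beta-Lac driven by a PMP22 intronic element, compound-treated 24 h at 37 °C. LiveBLAzer FRET B/G read: 460 nm normalized to potassium clavulanate vs DMSO; 535 nm FRET as viability; concentration-effect curves classified.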

ATS189 = experiment: qHTS profiling for inhibitors of Plasmodium falciparum proliferation (AID 504749); also: nearly all actives have a fitted effect of over 60% in size; also: potency is read from the fitted curve at half-maximal effect; conditions: P. falciparum in erythrocytes, SYBR Green DNA, 72 h; series mostly up to 12.8 µM
Outline: (§1)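 Readout was DNA-dye fluorescence from lysed cultures, ex 485/em 535 nm. Parasitized red cells had grown 72 h with compound; data scaled between 0.29 uM artemisinin and DMSO wells and corrected using vehicle-only plates.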

ATS95 = experiment: as above; conditions: P. falciparum in erythrocytes, SYBR Green DNA, 72 h; series mostly up to 12.8 µM
Outline: as §1

CP201 = experiment: as above; conditions: P. falciparum in erythrocytes, SYBR Green DNA, 72 h; series mostly up to 12.8 µM
Outline: as §1

CP247 = experiment: as above; conditions: P. falciparum in erythrocytes, SYBR Green DNA, 72 h; series mostly up to 12.8 µM
Outline: as §1

CP260 = experiment: as above; conditions: P. falciparum in erythrocytes, SYBR Green DNA, 72 h; series mostly up to 12.8 µM
Outline: as §1

CP262 = experiment: as above; conditions: P. falciparum in erythrocytes, SYBR Green DNA, 72 h; series mostly up to 12.8 µM
Outline: as §1

CP268 = experiment: as above; conditions: P. falciparum in erythrocytes, SYBR Green DNA, 72 h; series mostly up to 12.8 µM
Outline: as §1

CP269 = experiment: as above; conditions: P. falciparum in erythrocytes, SYBR Green DNA, 72 h; series mostly up to 12.8 µM
Outline: as §1

CP286 = experiment: as above; conditions: P. falciparum in erythrocytes, SYBR Green DNA, 72 h; series mostly up to 12.8 µM
Outline: as §1

CP297 = experiment: as above; conditions: P. falciparum in erythrocytes, SYBR Green DNA, 72 h; series mostly up to 12.8 µM
Outline: as §1

CP305 = experiment: as above; conditions: P. falciparum in erythrocytes, SYBR Green DNA, 72 h; series mostly up to 12.8 µM
Outline: as §1

CP315 = experiment: as above; conditions: P. falciparum in erythrocytes, SYBR Green DNA, 72 h; series mostly up to 12.8 µM
Outline: as §1

DIV17 = experiment: as above; conditions: P. falciparum in erythrocytes, SYBR Green DNA, 72 h; series mostly up to 12.8 µM
Outline: as §1

Dd2 = experiment: as above; conditions: P. falciparum in erythrocytes, SYBR Green DNA, 72 h; series mostly up to 12.8 µM
Outline: as §1

GB4 = experiment: as above; conditions: P. falciparum in erythrocytes, SYBR Green DNA, 72 h; series mostly up to 12.8 µM
Outline: as §1

PAD = experiment: as above; conditions: P. falciparum in erythrocytes, SYBR Green DNA, 72 h; series mostly up to 12.8 µM
Outline: as §1

TAB109 = experiment: as above; conditions: P. falciparum in erythrocytes, SYBR Green DNA, 72 h; series mostly up to 12.8 µM
Outline: as §1

TAB113 = experiment: as above; conditions: P. falciparum in erythrocytes, SYBR Green DNA, 72 h; series mostly up to 12.8 µM
Outline: as §1

TAB165 = experiment: as above; conditions: P. falciparum in erythrocytes, SYBR Green DNA, 72 h; series mostly up to 12.8 µM
Outline: as §1

Measured: Potency

CC[C@H]1NC(=O)c2cc(S(N)(=O)=O)c(Cl)cc2N1
inactive: all assays above

CCOC(=O)O[C@]1(C(=O)COC(=O)CC)CC[C@@H]2[C@@H]3CCC4=CC(=O)C=C[C@@]4(C)[C@H]3[C@H](O)C[C@]21C
inactive: all assays above

CC(C)(C)NC[C@@H](O)COc1ccccc1C1CCCC1
active: ATS189 3.16 µM | ATS95 3.55 µM | CP260 3.16 µM | CP269 5.73 µM | CP286 3.55 µM | CP297 7.21 µM | DIV17 3.22 µM | Dd2 1.58 µM | GB4 1.81 µM | PAD 3.16 µM | TAB109 3.16 µM | TAB113 3.98 µM | TAB165 3.55 µM
inactive: [1]

OCCN1CCN(CCC=C2c3ccccc3Sc3ccc(Cl)cc32)CC1
active: CP286 3.55 µM | Dd2 3.98 µM | GB4 4.05 µM
inactive: [1] | CP268 | CP297 | CP305 | TAB113

C[C@H]1CC[C@]2(OC1)O[C@@H]1C[C@@H]3[C@@H]4CC[C@H]5C[C@@H](O)CC[C@]5(C)[C@@H]4CC(=O)[C@@]3(C)[C@H]1[C@@H]2C
not listed: [1]
inactive: all other assays above

CCCC(=O)Nc1ccc(OC[C@@H](O)CNC(C)C)c(C(C)=O)c1
inactive: [1]

CC(C)(C)NC[C@H](O)COc1cccc2c1C[C@@H](O)[C@@H](O)C2
inactive: all assays above

Cc1ccc2c(c1)c1c3n2CCN[C@H]3CCC1
active: DIV17 12 µM
not listed: ATS189 | CP286 | CP297 | Dd2 | GB4 | PAD | TAB109 | TAB165
inactive: all other assays above

O=C1O[C@@H]([C@@H](O)CO)[C@@H](O)[C@H]1O
not listed: TAB109
inactive: all other assays above

Cc1ncc([N+](=O)[O-])n1C[C@H](O)CCl
not listed: TAB109
inactive: all other assays above

CO[C@H]1[C@H](O[C@H]2O[C@@H](C)[C@@H](O[C@@H]3C[C@](C)(O)[C@H](O)[C@H](C)O3)[C@@H](N(C)C)[C@@H]2O)[C@@H](CC=O)C[C@@H](C)[C@@H](O[C@H]2CC[C@H](N(C)C)[C@H](C)O2)/C=C\C=C/C[C@@H](C)OC(=O)C[C@H]1O
active: TAB109 1.58 µM
inactive: ATS189 | CP201 | CP247 | CP315 | DIV17 | Dd2 | PAD | TAB165

C[C@H](N[C@@H](C)COc1ccccc1)[C@H](O)c1ccc(O)cc1
not listed: CP297 | DIV17 | Dd2 | GB4
inactive: all other assays above

CN[C@H]1[C@H](O)[C@@H](O[C@@H]2[C@H](O)[C@@H](O[C@H]3OC(CN)=CC[C@H]3N)[C@@H](N)C[C@H]2N)OC[C@@]1(C)O
inactive: all assays above

— PubChem BioAssay (NCATS)
